Laboratory results as given in PubChem BioAssay AID1578 (Sanford-Burnham Center for Chemical Genomics, 2009).
“And” between values parts separate entries of the source, which are not always exact repeats. Equal values may be shown once. Among all 290,000 compounds or so, about 3,000 (1%) were called active. This is one part of a sample in which actives are shown more often than they occur. Rule as the data show it: active = inhibition mostly above about 36% (no sharp cut-off); inactive = mostly below about 34%. Some structures have more than one record in an assay (separate samples or runs), and their calls can disagree.

Experiment: NOD1 signaling inhibitors, primary screen, cell-based, luminescence, uHTS (AID 1578);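 also: HEK-293T reporter cells stimulated with the NOD1 agonist gamma-tri-DAP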
Settings: NOD1-driven NF-kB luciferase reporter cells, at 4 µM, stronger effect = higher value

Row | Structure (SMILES) | inhibition
1 | O=[N+]([O-])c1ccc(-[n+]2c(-c3ccccc3)cc(-c3ccccc3)cc2-c2ccccc2)cc1 | -8.8% (inactive)
2 | CC12CC[C@H]3[C@@H](CCC4(O)C[C@H](O)CCC34/C=N/NC(=O)Cc3ccccc3)C1(O)CCC2C1=CC(=O)OC1 (some centres not stated) | -7% (inactive)
3 | CN1CCN(c2nc([N+](=O)[O-])nn2C)CC1 | -15.4% (inactive)
4 | O=C(CSC1c2ccccc2-c2ccccc21)N/N=C/c1ccccc1 | 14.7% (inactive)
5 | CCCCCn1c(=O)c(C(=O)Nc2ccncc2)c(O)c2ccccc21 | 69.7% (active)
6 | C[C@H]1O[C@@H](OC2CC[C@]3(C=O)[C@H]4CC[C@]5(C)[C@@H](C6=CC(=O)OC6)CC[C@]5(O)[C@@H]4CC[C@]3(O)C2)CC2OC(C)(C)OC21 (some centres not stated) | 89.2% (active)
7 | C/C(=C\c1ccc(N(C)C)cc1)[N+](=O)[O-] | 41.9% (inactive)
8 | O=C(Nc1cccc(Cl)c1)c1c(O)c2c(n(Cc3ccccc3)c1=O)CCCC2 | -38.5% (inactive)
9 | O=S(=O)(c1ccc(Cl)cc1Cl)N1CCCC1c1cccnc1 (configuration not stated) | -4.1% (inactive)
10 | CC12CC[C@H]3[C@@H](CCC4(O)C[C@H](O)CCC34/C=N/NC(=O)c3ccccc3F)C1(O)CCC2C1=CC(=O)OC1 (some centres not stated) | -9.8% (inactive)
11 | O=C(CCc1ccc(O)cc1)N1C[C@H]2C[C@@H](C1)c1cccc(=O)n1C2 | 9.1% (inactive)
12 | CN(Cc1ccccc1)Cc1ccccc1OC(=O)N(C)C | 2.4% (inactive)
13 | Cc1ncc(CN2CCCC(C(=O)c3sccc3C)C2)s1 (configuration not stated) | -24.9% (inactive)
14 | CCn1cc(C(=O)NCc2ccccc2)c2ccccc21 | -16.6% (inactive)
15 | CC(=O)OC(C)(C)/C=C/C(=O)C(C)(O)C1[C@H](O)C[C@@]2(C)C3CC=C4C(CC[C@@H](O)C4(C)C)[C@]3(CO)C(=O)C[C@]12C (some centres not stated) | 12% (inactive)
16 | O=S(=O)(c1ccc(Cl)cc1)N1CN2CCN(C2)C1 | -10.2% (inactive)
17 | CCOC(=O)Cc1csc(NC(=O)c2c(O)c3ccccc3n(CCC(C)C)c2=O)n1 | -27.7% (inactive)
18 | Cc1cc(C)n2nc(C)[n+](C)c2n1 | -17.4% (inactive)
19 | CCOC(=O)CCN=Cc1c(O)n(-c2ccc(Br)cc2)c(=O)[nH]c1=O | -27.1% (inactive)
20 | COC(=O)c1c(C)n(Cc2ccccc2)c2ccc(O)cc12 | 19.6% (inactive)
21 | COC(=O)c1ccccc1NC(=O)N1C[C@@H]2C[C@@H](C1)c1cccc(=O)n1C2 | -15.8% (inactive)
22 | CN1C(=O)C(=Cc2cn(CC#N)c3ccccc23)C(=O)N(C)C1=O | 1.8% (inactive)
23 | COc1ccc(CCC(=O)N2C[C@H]3C[C@@H](C2)c2cccc(=O)n2C3)cc1 | 53.1% (active)
24 | CCCCC(CC)COCCCN=Cc1c(O)[nH]c(=S)[nH]c1=O (configuration not stated) | 34.9% (active)

Row | Structure (SMILES) | inhibition
25 | Cc1ccsc1C(=O)C1CCCN(Cc2cnc(N(C)C)s2)C1 (configuration not stated) | -26.4% (inactive)
26 | COc1ccc(CC(=O)N2C[C@H]3C[C@@H](C2)c2cccc(=O)n2C3)cc1 | 24.2% (inactive)
27 | Cc1ccc(CN2CCCC(C(=O)c3sccc3C)C2)o1 (configuration not stated) | -19.5% (inactive)
28 | C[C@@H]1C[C@H]2OC(=O)C3(CO3)[C@H]2[C@H](O)[C@]2(C)C(=O)C3OC3[C@@H]12 (some centres not stated) | 65.6% (active)
29 | c1ccc(-c2cc(-c3ccccc3)[n+](-c3ccccc3)c(-c3ccccc3)c2)cc1 | 65.7% (active)
30 | O=P(O)(O)C#Cc1ccccc1 | -12.9% (inactive)
31 | CCOC(=O)c1c(C)n(Cc2ccc3c(c2)OCO3)c2ccc(O)cc12 | -7.9% (inactive)
32 | CCC(C)C12CN3CCN(CC(C)(C3)C1=O)C2 (configuration not stated) | 4.3% (inactive)
33 | O=C1NC(c2cccnc2)Nc2sc3c(c21)CCCC3 (configuration not stated) | -24.5% (inactive)
34 | COc1ccc(/C=C/C(=O)c2c(O)n(CCC3=CCCCC3)c(=O)[nH]c2=O)cc1 | 79.8% (active)
35 | CN(C)C(=O)Oc1ccc2c(c1)O/C(=C\c1cccc([N+](=O)[O-])c1)C2=O | -9.1% (inactive)
36 | Cc1ccccc1NC(=O)CCl | 18.4% (inactive)
37 | CN(C)c1ccc(C=C(C#N)C#N)cc1 | -35.8% (inactive)
38 | CCOc1nc(NC(C)C)nc(N2CC3CC(C2)c2cccc(=O)n2C3)n1 (configuration not stated) | -38.6% (inactive)
39 | CN(CCCCC(=O)/C=N/O)Cc1ccccc1 (tested in a mixture with another compound) | -7.6% (inactive)
40 | O=c1cccc2n1CC1CC2CN(Cc2c(Cl)cccc2Cl)C1 (configuration not stated) | 14% (inactive)
41 | CC12CC[C@H]3[C@@H](CCC4(O)C[C@H](O)CCC34/C=N/NC(=O)c3ccccc3O)C1(O)CCC2C1=CC(=O)OC1 (some centres not stated) | 4.5% (inactive)
42 | CCc1ccc(CN2CCCC(C(=O)c3sccc3C)C2)o1 (configuration not stated) | -19% (inactive)
43 | CCn1c(O)c(/C=N/NC(=O)c2ccncc2)c(=O)[nH]c1=S | 2.7% (inactive)
44 | O=C1NC(=O)C(=Cc2ccc(Sc3ccccc3)o2)C(=O)N1 | 1.7% (inactive)
45 | O=c1[nH]c(=S)n(C2CC2)c(O)c1C=NCC1CCCO1 (configuration not stated) | -13.4% (inactive)
46 | O=C(CSC1c2ccccc2-c2ccccc21)N/N=C/c1ccccc1C(=O)O | -22.4% (inactive)
47 | c1cncc(C2Nc3cccc4cccc(c34)N2)c1 | 54.6% (active) and -3.4% (inactive)
